Reference: PubChem BioAssay (NCATS)
Records with an inconclusive call do not appear. Entries that show only a call come without a potency. The source made the active and inactive calls. Unless noted, the call rests on the fitted dose curve; in most records, active means well fitted curve in the direction sought with a large enough effect; inconclusive means small, poorly fitted or top-dose-only effect, or another doubt; inactive means no such curve, though single readings can be large; an effect the other way counts as inactive or inconclusive.

Target: Mitogen-activated protein kinase 10 (Mus musculus) (UniProt Q61831)
Experiment: JNK3 AlphaScreen Assay (AID 530; active means well fitted curve in either direction with a large enough effect, not every such curve was filed as active;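 further: kinase came from lysate of stimulated human HepG2 cells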)
Details: JNK3 lysate, c-Jun phosphorylation; series mostly up to 57.1 µM
In short: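 Room-temperature AlphaScreen kinase assay; pre-activated HepG2 lysate as JNK3 source, biotin-GST-cJun(1-79) substrate, 10 uM ATP, compound 15 min preincubation.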
Potency means the concentration at half of the fitted maximal effect.

| Structure (SMILES) | Potency |
| --- | --- |
| Cc1cc(O)c(C(C)(C)C)cc1Sc1cc(C(C)(C)C)c(O)cc1C | inactive |
| Cc1ccc(S(=O)(=O)Oc2ccc(N=Nc3ccc(-c4ccc(N=Nc5c(O)ccc6cc(S(=O)(=O)O)cc(S(=O)(=O)O)c56)c(C)c4)cc3C)cc2)cc1 | 0.2 µM (active) |
| ClC1=C(Cl)C(Cl)(Cl)C(Cl)=C1Cl | inactive |
| C=CC(=O)OCCOCCOC(=O)C=C | inactive |
| C/C=C1\C(=O)C[C@H]2[C@@H]3CCC4=CC(=O)CC[C@]4(C)[C@H]3CC[C@]12C | inactive |
| O=C1OC(O)C(C(Cl)Cl)=C1Cl (stereo not given) | inactive |
| CNc1ccc(O)cc1 | inactive |
| CC(=O)Nc1ccc(C(=O)CCl)cc1 | inactive |
| COc1cc2c(c(OC)c1OC)-c1ccc(OC)c(=O)cc1[C@H](NC(C)=O)CC2 | inactive |
| CC/C(=C(\c1ccccc1)c1ccc(OCCN(C)C)cc1)c1ccc(O)cc1 | inactive |
| c1ccc2c(c1)-c1cccc3c1c-2cc1ccccc13 | 2.51 µM [activator] (active) |
| O=Cc1ccc(Cl)c(Cl)c1 | inactive |

Test system: not listed separately
Experiment: Cell Viability - N2a (AID 540); further: nearly all actives have a fitted effect of over 45% in size
Details: N2a mouse neuroblastoma cell viability; activity change, negative = cytotoxicity: at 92.2 µM (top of the series)
In short: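 Mouse neuroblastoma N2a cells (1500/well) were preincubated 5 hr at 37 °C, then exposed to compounds for 40 hr at 37 °C in complete medium. Viability was read as intracellular ATP by CellTiter-Glo luminescence; AC50 from Hill fits.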

| Structure (SMILES) | activity change, negative = cytotoxicity | Potency |
| --- | --- | --- |
| Oc1ccc2cc(SSc3ccc4cc(O)ccc4c3)ccc2c1 | -111% (active) |  |
| Nc1ccc2cc3ccccc3cc2c1 |  | inactive |
| CN(C)c1ccc(C2(c3ccc(N(C)C)cc3)OC(=O)c3cc(N(C)C)ccc32)cc1 |  | inactive |
| Cc1cc(Nc2ccc(O)cc2)ccc1N | -119% (active) |  |
| CO[C@H]1/C=C/O[C@@]2(C)Oc3c(C)c(O)c4c(O)c(c5c(c4c3C2=O)NC2(CCN(CC(C)C)CC2)N=5)=NC(=O)/C(C)=C\C=C\[C@H](C)[C@H](O)[C@@H](C)[C@@H](O)[C@@H](C)[C@H](OC(C)=O)[C@@H]1C |  | inactive |
| Cc1cc(O)c(C(C)(C)C)cc1Sc1cc(C(C)(C)C)c(O)cc1C |  | 12.6 µM (active) |
| C=C(C)c1ccccc1 |  | inactive |
| O=C1OC2(c3cc(Br)c(O)c(Br)c3Oc3c2cc(Br)c(O)c3Br)c2c(Cl)c(Cl)c(Cl)c(Cl)c21 |  | 3.98 µM (active) |
| c1cc(OCC2CO2)cc(OCC2CO2)c1 (stereo not given) |  | 31.6 µM (active) |
| C=CC(=O)OCCOCCOC(=O)C=C | -114% (active) |  |
| C/C=C1\C(=O)C[C@H]2[C@@H]3CCC4=CC(=O)CC[C@]4(C)[C@H]3CC[C@]12C | -114% (active) |  |
| O=C1OC(O)C(C(Cl)Cl)=C1Cl (stereo not given) | -101% (active) |  |
| CNc1ccc(O)cc1 |  | 31.6 µM (active) |
| CC(=O)Nc1ccc(C(=O)CCl)cc1 |  | 25.1 µM (active) |
| CCC(C)Nc1ccc(NC(C)CC)cc1 (stereo not given) |  | 15.8 µM (active) |
| O=C=Nc1ccc(Cc2ccc(N=C=O)cc2)cc1 |  | inactive |
| c1ccc2c(c1)ccc1cc3c(ccc4ccccc43)cc12 |  | inactive |
| CC/C(=C(\c1ccccc1)c1ccc(OCCN(C)C)cc1)c1ccc(O)cc1 |  | 31.6 µM (active) |
| c1ccc2c(c1)-c1cccc3c1c-2cc1ccccc13 |  | inactive |
| O=[N+]([O-])c1cc([N+](=O)[O-])c2ccc(S(=O)(=O)O)cc2c1O |  | inactive |
| O=Cc1ccc(Cl)c(Cl)c1 |  | inactive |

Test system: not listed separately
Experiment: Cell Viability - NIH 3T3 (AID 541); further: nearly all actives have a fitted effect of over 25% in size
Details: NIH 3T3 cell viability, qHTS; activity change, negative = cytotoxicity: at 92.2 µM (top of the series)
In short: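 NIH 3T3 mouse embryo fibroblasts (1000 cells/well) were plated in complete medium and treated with compound for 40 hr at 37 °C. Viability was read as intracellular ATP by CellTiter-Glo luminescence; AC50 values came from Hill-equation fits of concentration-response data.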

| Structure (SMILES) | Potency | activity change, negative = cytotoxicity |
| --- | --- | --- |
| Nc1ccc2cc3ccccc3cc2c1 | inactive |  |
| Cc1cc(Nc2ccc(O)cc2)ccc1N |  | -158% (active) |
| CO[C@H]1/C=C/O[C@@]2(C)Oc3c(C)c(O)c4c(O)c(c5c(c4c3C2=O)NC2(CCN(CC(C)C)CC2)N=5)=NC(=O)/C(C)=C\C=C\[C@H](C)[C@H](O)[C@@H](C)[C@@H](O)[C@@H](C)[C@H](OC(C)=O)[C@@H]1C | 20 µM (active) |  |
| C=C(C)c1ccccc1 | inactive |  |
| O=C1OC2(c3cc(Br)c(O)c(Br)c3Oc3c2cc(Br)c(O)c3Br)c2c(Cl)c(Cl)c(Cl)c(Cl)c21 | 25.1 µM (active) |  |
| c1cc(OCC2CO2)cc(OCC2CO2)c1 (stereo not given) |  | -149% (active) |
| ClC1=C(Cl)C(Cl)(Cl)C(Cl)=C1Cl |  | -125% (active) |
| C=CC(=O)OCCOCCOC(=O)C=C | 3.16 µM (active) |  |
| C/C=C1\C(=O)C[C@H]2[C@@H]3CCC4=CC(=O)CC[C@]4(C)[C@H]3CC[C@]12C |  | -149% (active) |
| CNc1ccc(O)cc1 | 25.1 µM (active) |  |
| CC(=O)Nc1ccc(C(=O)CCl)cc1 | 2 µM (active) |  |
| CCC(C)Nc1ccc(NC(C)CC)cc1 (stereo not given) | 5.01 µM (active) |  |
| O=C=Nc1ccc(Cc2ccc(N=C=O)cc2)cc1 | inactive |  |
| c1ccc2c(c1)ccc1cc3c(ccc4ccccc43)cc12 | inactive |  |
| CC/C(=C(\c1ccccc1)c1ccc(OCCN(C)C)cc1)c1ccc(O)cc1 |  | -141% (active) |
| O=[N+]([O-])c1cc([N+](=O)[O-])c2ccc(S(=O)(=O)O)cc2c1O | inactive |  |
| O=Cc1ccc(Cl)c(Cl)c1 | inactive |  |

Test system: not listed separately
Experiment: Cell Viability - HUV-EC-C (AID 542); further: nearly all actives have a fitted effect of over 35% in size
Details: HUV-EC-C endothelial cell viability, qHTS; series mostly up to 92.2 µM
In short: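 HUV-EC-C normal human vascular endothelial cells, 1000 cells/well, pre-incubated 5 hr at 37 °C, then exposed to compounds for 40 hr at 37 °C in complete medium. Viability measured as intracellular ATP by CellTiter-Glo luminescence; AC50 from Hill fits.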

| Structure (SMILES) | Potency |
| --- | --- |
| Nc1ccc2cc3ccccc3cc2c1 | inactive |
| CN(C)c1ccc(C2(c3ccc(N(C)C)cc3)OC(=O)c3cc(N(C)C)ccc32)cc1 | inactive |
| Cc1cc(O)c(C(C)(C)C)cc1Sc1cc(C(C)(C)C)c(O)cc1C | 39.8 µM (active) |
| C=C(C)c1ccccc1 | inactive |
| Cc1ccc(S(=O)(=O)Oc2ccc(N=Nc3ccc(-c4ccc(N=Nc5c(O)ccc6cc(S(=O)(=O)O)cc(S(=O)(=O)O)c56)c(C)c4)cc3C)cc2)cc1 | 25.1 µM (active) |
| ClC1=C(Cl)C(Cl)(Cl)C(Cl)=C1Cl | inactive |
| O=C1OC(O)C(C(Cl)Cl)=C1Cl (stereo not given) | inactive |
| CC(=O)Nc1ccc(C(=O)CCl)cc1 | 50.1 µM (active) |
| CCC(C)Nc1ccc(NC(C)CC)cc1 (stereo not given) | 10 µM (active) |
| O=C=Nc1ccc(Cc2ccc(N=C=O)cc2)cc1 | inactive |
| c1ccc2c(c1)ccc1cc3c(ccc4ccccc43)cc12 | inactive |
| CC/C(=C(\c1ccccc1)c1ccc(OCCN(C)C)cc1)c1ccc(O)cc1 | 31.6 µM (active) |
| c1ccc2c(c1)-c1cccc3c1c-2cc1ccccc13 | inactive |
| O=[N+]([O-])c1cc([N+](=O)[O-])c2ccc(S(=O)(=O)O)cc2c1O | inactive |
| O=Cc1ccc(Cl)c(Cl)c1 | inactive |
